Data: PubChem BioAssay AID588852 (The Scripps Research Institute Molecular Screening Center, 2011)
In all, about 360,000 compounds went through this assay and about 4,600 (1.3%) were called active. This is one part of a sample in which actives are shown more often than they occur.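 How the source made its calls: active means percent inhibition above its own plate's cutoff, namely the mean of that plate's compound wells plus 3 SD; inactive means the rest.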

target: Muscarinic acetylcholine receptor M1 (Homo sapiens) (UniProt P11229); assay: human M1 muscarinic receptor antagonists, primary screen, CHO-K1 cells, Fluo-8 calcium fluorescence, 1536-well (AID 588852); conditions: CHO-K1 hM1, Fluo-8 calcium fluorescence, ACh EC80 antagonist; at 3 µM; hits give high values;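 further: peak over basal fluorescence ratio during 140 s after agonist addition; 0% = ACh EC80 plus DMSO and 100% = DMSO alone without agonist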
Sequence (P11229 whole entry, looked up): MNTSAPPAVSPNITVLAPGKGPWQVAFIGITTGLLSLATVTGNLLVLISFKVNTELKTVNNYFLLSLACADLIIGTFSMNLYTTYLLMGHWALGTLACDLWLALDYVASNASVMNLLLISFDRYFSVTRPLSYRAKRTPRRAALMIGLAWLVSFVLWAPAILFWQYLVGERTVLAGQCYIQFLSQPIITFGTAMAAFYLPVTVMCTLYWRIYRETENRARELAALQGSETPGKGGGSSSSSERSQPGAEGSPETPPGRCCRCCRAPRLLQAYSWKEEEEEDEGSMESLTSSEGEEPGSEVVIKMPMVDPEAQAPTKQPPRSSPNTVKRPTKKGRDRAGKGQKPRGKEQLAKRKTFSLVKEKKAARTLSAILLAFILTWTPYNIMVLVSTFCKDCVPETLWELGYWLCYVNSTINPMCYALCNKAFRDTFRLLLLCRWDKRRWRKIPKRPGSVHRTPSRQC

Row | Compound | inhibition
1 | Cc1ccccc1NC(=O)Cc1nc(COC(=O)CNC(=O)c2ccc(Cl)cc2Cl)cs1 | -13% (inactive)
2 | O=[N+]([O-])c1ccc(CN2CC(N3CCC(c4ccccc4)CC3)CS2(=O)=O)cc1 (stereo not given) | 7.07% (inactive)
3 | CCSc1nsc(NC(=O)Nc2cccc(C(C)=O)c2)n1 | 51.1% (active)
4 | Cc1ccc(S(=O)(=O)Nc2ccc3ncccc3c2)cc1 | 28.8% (active)
5 | CC(C)CC(=O)Nc1ccc(Cc2ccncc2)cc1 | -16.9% (inactive)
6 | C=C(C)C1CC=C(C)/C(=N/NC(=O)CCCNc2cccc(C)c2)C1 (stereo not given) | 10% (inactive)
7 | Cc1cccc(-n2ncc3c(=O)[nH]c(SCC(=O)Nc4cc(C)on4)nc32)c1 | -7.77% (inactive)
8 | COc1ccccc1C(CNC(=O)c1ccc(C)c(S(=O)(=O)N2CCCCC2)c1)N(C)C (stereo not given) | 101% (active)
9 | C/C(=N\NC(=O)NC1CCCCC1)c1ccc(OC(F)F)cc1OC(F)F | 3.51% (inactive)
10 | COc1cc(OC)nc(N/N=C(\c2ccccc2)c2ccncc2)n1 | 1.36% (inactive)
11 | CC(C)CN1CCC1(C)C(=O)Nc1ccc(OC(F)F)cc1 (stereo not given) | 1.99% (inactive)
12 | COc1ccccc1CC1(C)C(=O)Nc2ccc(OC(F)(F)F)cc21 (stereo not given) | -12.6% (inactive)
13 | Cc1onc(C(=O)NN)c1C(=O)N1CCN(C(c2ccccc2)c2ccccc2)CC1 | 4.44% (inactive)
14 | COc1cc(CN2CCCC(C(=O)c3ccc(SC)cc3)C2)cc(Cl)c1O (stereo not given) | -1.81% (inactive)
15 | CC(=O)C1=CCC(c2ccccc2)N(S(=O)(=O)c2ccc(C)cc2)C1 (stereo not given) | -10.8% (inactive)
16 | Clc1cccc(Cc2c(-c3cccc(Cl)c3)nc3ccc(Cl)cn23)c1 | -29.8% (inactive)
17 | CCN(CC)CCn1c2c(c(SCC(=O)Nc3ccc(C(C)C)cc3)nc1=O)CCC2 | 7.72% (inactive)
18 | O=C(c1ccc(OC2CCN(C/C=C/c3ccc(F)cc3)CC2)cc1)N1CCCCC1 | 29.3% (inactive)
19 | COc1ccc(CNC(=O)COC(=O)c2ccc(C)c(S(=O)(=O)N3CCOCC3)c2)cc1OC | -2.56% (inactive)
20 | O=C1c2ccccc2C(c2nc3ccccc3[nH]2)N1c1ccccc1 (stereo not given) | -32.7% (inactive)
21 | COc1ccc2cc(C(=O)NCC3CCCO3)[nH]c2c1 (stereo not given) | -11.4% (inactive)
22 | Cc1ccccc1CNC(=O)CCC(=O)N1Cc2ccccc2Oc2ncccc21 | -0.29% (inactive)
23 | c1ccc(Cc2cc[n+](Cc3ccccc3)cc2)cc1 | 37.1% (active)

Row | Compound | inhibition
24 | CCN(Cc1ccncc1)C(=O)c1cccc(S(=O)(=O)N2CCOCC2)c1 | -4% (inactive)
25 | O=C(Nc1ccc(S(=O)(=O)N2CCCCC2)cc1)C1CCN(C(=O)c2ccc(F)cc2)CC1 | 9.2% (inactive)
26 | COc1ccccc1CNC(=O)CCCn1c(=O)c2ccccc2n(CC(=O)NC2CCCC2)c1=O | -13.2% (inactive)
27 | COC(=O)c1ccc2nc(-c3cccc(Br)c3)c(Cc3ccc(OC)cc3C)n2c1 | -41.3% (inactive)
28 | Cc1c(CN2CCC(C)CC2)c(=O)n(-c2ccccc2)n1C | 8.27% (inactive)
29 | O=C(Nc1ccncc1)c1cc2ccccc2o1 | 11.1% (active)
30 | Cc1ccc(CC(=O)Nc2ccc(S(=O)(=O)N3CCOCC3)cc2)cc1C | -11.9% (inactive)
31 | CCCCCC(O)(CCN1CCCCC1)c1ccccc1 (stereo not given) | 99.8% (active)
32 | CN(C)S(=O)(=O)N1CCC(Oc2cccc(C(=O)NCCCC3CCCC3)c2)CC1 | 26.7% (inactive)
33 | CN(Cc1ccc(F)cc1Cl)S(=O)(=O)c1cccs1 | -6.7% (inactive)
34 | CN(Cc1ccccc1)C(=O)CCC1CCN(C(=O)c2ccco2)CC1 | 31.3% (active)
35 | COc1ccc(CN2CCCC(C(=O)c3ccc(Cl)cc3)C2)cc1Cn1cncn1 (stereo not given) | 75.4% (active)
36 | C[C@@H]1CN([C@H](C)CO)C(=O)c2cc(-c3ccc(F)cc3)cnc2O[C@H]1CN(C)C(=O)c1ccc(F)cc1 | -3.76% (inactive)
37 | CCOC(=O)N1CCN(S(=O)(=O)c2ccc(C(=O)Nc3ccc(F)cc3F)cc2)CC1 | 5.69% (inactive)
38 | CCc1nc2ccc(C(=O)N3CCN(S(=O)(=O)CC)CC3)cn2c1N(C=O)CCC(C)C | -13.9% (inactive)
39 | COc1ccc(CC(=O)Nc2ccccc2NC(=O)c2ccco2)cc1OC | -6.85% (inactive)
40 | CC1(C(=O)NS(=O)(=O)c2ccccc2)CCN1C(=O)Cc1ccc(-c2ccccc2)cc1 (stereo not given) | -13% (inactive)
41 | N=c1c2c3c(sc2nc2n1CCCCC2)CCCC3 | 89.3% (active)
42 | CC(Oc1cc2oc(=O)c3c(c2cc1Cl)CCCC3)C(=O)NCc1ccncc1 (stereo not given) | 1.37% (inactive)
43 | Cc1cc(N2CCCC2)ccc1NC(=O)COc1ccc(Cl)cc1 | 38.5% (active)
44 | Cc1cc(C)n(CC(=O)Nc2ccc([N+](=O)[O-])cc2)n1 | -1.63% (inactive)
45 | CN(C)CCNC(=O)c1ccc(-c2cn3c(-c4ccc(Oc5ccccc5)cc4)cnc3cn2)cc1 | -3.33% (inactive)
